# Laboratory results: PubChem BioAssay (Tox21)
# “And” between values parts separate entries of the source, which are not always exact repeats. Identical values can stand only once. Records with an inconclusive call do not appear. A call without a number means that no potency is given here. The source made the active and inactive calls. Unless noted, calls follow the shape of the dose curve; as a rule, active = well fitted curve in the direction sought with a large enough effect in the repeat runs; inconclusive = weak or mixed curves; inactive = no such curve, though single readings can be large; an effect the other way counts as inactive or inconclusive.
# Experiments:
# [1] = target: Acetylcholinesterase (Homo sapiens) (UniProt P22303); assay: Acetylcholinesterase (AChE) small molecule antagonists: enzyme-based qHTS assay with human liver microsomes (AID 1347399; calls by dose curve; also: nearly all actives have a fitted effect of over 60% in size); conditions: Potency: qHTS inhibition; series mostly up to 115 µM
# Summary of the method: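 Recombinant human AChE (50 mU/mL in the enzyme mix) and human liver microsomes (0.25 mg/mL final) were preincubated with compound and NADPH (0.25 mg/mL final) for 30 min at 37 C. Acetylthiocholine/DTNB was then added; thiocholine was read colorimetrically after 10 min at room temperature.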
# [2] = target: Cytochrome P450 2D6 (Homo sapiens) (UniProt P10635); assay: Cytochrome P450 Family 2 Subfamily D Member 6 (CYP2D6) small molecule antagonists: luciferase reporter qHTS assay (AID 1671196); conditions: P450-Glo CYP2D6 enzyme assay, luciferin luminescence, 1 h; series mostly up to 115 µM; also: nearly all actives have a fitted effect of over 50% in size
# Summary of the method: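 Enzyme and proluciferin substrate were first combined with test chemical for 10 min at room temperature. Adding NADPH regeneration solution started a 1 h reaction, stopped with luciferin detection reagent and read by luminescence 20 min later.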
# [3] = target: Cytochrome P450 2C9 (Homo sapiens) (UniProt P11712); assay: Cytochrome P450 Family 2 Subfamily C Member 9 (CYP2C9) small molecule antagonists: luciferase reporter qHTS assay (AID 1671198); conditions: P450-Glo CYP2C9 enzyme assay, luciferin luminescence; series mostly up to 115 µM; also: nearly all actives have a fitted effect of over 50% in size; also: potency is read from the fitted curve at half-maximal effect
# Summary of the method: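 Enzyme-substrate mix preincubated with compound 10 min at room temperature; reaction started with NADPH regeneration solution, 1 h 37C. Luminescent luciferin product read after 20 min detection reagent.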
# [4] = target: Voltage-gated inwardly rectifying potassium channel KCNH2 (Homo sapiens) (UniProt Q12809); assay: Human Ether-a-go-go-Related Gene (hERG) channel small molecule antagonists: fluorescence cell-based qHTS assay (AID 1671200); conditions: hERG-U2OS cells, FluxOR thallium flux fluorescence; series mostly up to 76.8 µM; also: nearly all actives have a fitted effect of over 50% in size; also: potency is read from the fitted curve at half-maximal effect
# Summary of the method: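 In this thallium-flux screen, overnight-cultured U2OS cells bearing the channel are dye-loaded in darkness for an hour, rested 10 min at room temperature, and then monitored kinetically at 480/540 nm for two minutes post-stimulus.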
# [5] = target: Cytochrome P450 3A4 (Homo sapiens) (UniProt P08684); assay: Cytochrome P450 Family 3 Subfamily A Member 4 (CYP3A4) small molecule antagonists: luciferase reporter qHTS assay (AID 1671201); conditions: P450-Glo CYP3A4 enzyme, luciferin luminescence, 1 h; series mostly up to 115 µM; also: nearly all actives have a fitted effect of over 50% in size; also: potency is read from the fitted curve at half-maximal effect
# Summary of the method: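 CYP3A4 activity was followed with a P450-Glo proluciferin substrate. Test compounds in DMSO were preincubated 10 min; NADPH regeneration then ran 1 h, and light output was read 20 min after detection reagent.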
# [6] = target: Cytochrome P450 2C19 (Homo sapiens) (UniProt P33261); assay: Cytochrome P450 Family 2 Subfamily C Member 19 (CYP2C19) small molecule antagonists: luciferase reporter qHTS assay (AID 1671197); conditions: P450-Glo CYP2C19 enzyme, luciferin luminescence, 1 h; series mostly up to 115 µM; also: nearly all actives have a fitted effect of over 65% in size; also: potency is read from the fitted curve at half-maximal effect
# Summary of the method: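 First, compounds are pinned into enzyme-substrate mix and held 10 min at room temperature. Second, NADPH regeneration solution is added and plates incubate 1 h at 37C. Third, detection reagent is added and luminescence read after 20 min.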
# [7] = target: Cytochrome P450 1A2 (Homo sapiens) (UniProt P05177); assay: Cytochrome P450 Family 1 Subfamily A Member 2 (CYP1A2) small molecule antagonists: luciferase reporter qHTS assay (AID 1671199); conditions: P450-Glo CYP1A2 enzyme, luciferin luminescence, 1 h; series mostly up to 115 µM; also: nearly all actives have a fitted effect of over 50% in size; also: potency is read from the fitted curve at half-maximal effect
# Summary of the method: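 Compounds were incubated with CYP1A2 and a luminogenic proluciferin substrate for 10 min at room temperature before the reaction was started with NADPH regeneration solution. After 1 h, detection reagent was added and light output, proportional to CYP activity, was recorded.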
# Voltage-gated inwardly rectifying potassium channel KCNH2 (Homo sapiens), sequence (Q12809 whole entry, looked up): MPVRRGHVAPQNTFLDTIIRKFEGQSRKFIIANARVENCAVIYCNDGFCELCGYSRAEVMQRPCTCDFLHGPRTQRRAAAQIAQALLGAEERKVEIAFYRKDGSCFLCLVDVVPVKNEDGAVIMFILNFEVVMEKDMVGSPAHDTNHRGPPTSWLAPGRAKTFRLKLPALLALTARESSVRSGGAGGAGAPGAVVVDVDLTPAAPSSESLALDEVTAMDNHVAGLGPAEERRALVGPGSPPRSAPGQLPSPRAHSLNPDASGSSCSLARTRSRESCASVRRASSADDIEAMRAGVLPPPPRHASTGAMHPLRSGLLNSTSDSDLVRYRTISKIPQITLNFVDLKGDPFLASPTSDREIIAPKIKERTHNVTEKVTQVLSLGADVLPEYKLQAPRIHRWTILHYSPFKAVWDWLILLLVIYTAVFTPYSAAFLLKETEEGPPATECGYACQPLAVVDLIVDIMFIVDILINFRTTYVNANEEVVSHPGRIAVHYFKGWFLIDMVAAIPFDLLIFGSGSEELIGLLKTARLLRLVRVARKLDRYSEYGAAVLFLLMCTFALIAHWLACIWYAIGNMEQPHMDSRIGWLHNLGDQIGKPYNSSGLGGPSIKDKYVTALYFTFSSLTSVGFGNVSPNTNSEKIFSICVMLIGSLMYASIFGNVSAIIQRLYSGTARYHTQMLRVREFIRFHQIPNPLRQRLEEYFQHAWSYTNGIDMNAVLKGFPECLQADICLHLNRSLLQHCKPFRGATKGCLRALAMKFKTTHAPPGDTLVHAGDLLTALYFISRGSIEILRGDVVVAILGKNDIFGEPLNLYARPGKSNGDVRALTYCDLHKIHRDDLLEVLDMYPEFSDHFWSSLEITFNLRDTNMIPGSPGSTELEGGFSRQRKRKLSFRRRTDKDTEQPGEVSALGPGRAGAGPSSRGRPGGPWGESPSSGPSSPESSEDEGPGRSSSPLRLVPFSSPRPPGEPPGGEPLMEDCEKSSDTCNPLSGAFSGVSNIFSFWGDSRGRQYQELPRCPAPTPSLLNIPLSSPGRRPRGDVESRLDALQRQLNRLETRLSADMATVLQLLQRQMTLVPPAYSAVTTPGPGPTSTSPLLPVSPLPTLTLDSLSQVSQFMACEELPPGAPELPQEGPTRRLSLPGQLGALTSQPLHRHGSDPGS
# Cytochrome P450 3A4 (Homo sapiens), sequence (P08684 whole entry, looked up): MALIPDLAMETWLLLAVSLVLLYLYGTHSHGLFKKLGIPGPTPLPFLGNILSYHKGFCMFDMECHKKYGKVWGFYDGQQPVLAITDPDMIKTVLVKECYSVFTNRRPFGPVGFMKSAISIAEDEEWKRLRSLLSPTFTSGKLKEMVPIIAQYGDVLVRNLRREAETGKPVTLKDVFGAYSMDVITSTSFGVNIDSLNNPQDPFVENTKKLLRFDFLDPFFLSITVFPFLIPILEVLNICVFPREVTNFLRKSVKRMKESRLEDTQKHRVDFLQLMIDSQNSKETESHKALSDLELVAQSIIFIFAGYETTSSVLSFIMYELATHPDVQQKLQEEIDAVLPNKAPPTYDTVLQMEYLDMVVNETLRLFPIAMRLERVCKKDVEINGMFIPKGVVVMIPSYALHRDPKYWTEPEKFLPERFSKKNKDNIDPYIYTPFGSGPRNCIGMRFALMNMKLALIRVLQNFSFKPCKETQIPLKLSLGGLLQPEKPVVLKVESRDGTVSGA
# Acetylcholinesterase (Homo sapiens), sequence (P22303 whole entry, looked up): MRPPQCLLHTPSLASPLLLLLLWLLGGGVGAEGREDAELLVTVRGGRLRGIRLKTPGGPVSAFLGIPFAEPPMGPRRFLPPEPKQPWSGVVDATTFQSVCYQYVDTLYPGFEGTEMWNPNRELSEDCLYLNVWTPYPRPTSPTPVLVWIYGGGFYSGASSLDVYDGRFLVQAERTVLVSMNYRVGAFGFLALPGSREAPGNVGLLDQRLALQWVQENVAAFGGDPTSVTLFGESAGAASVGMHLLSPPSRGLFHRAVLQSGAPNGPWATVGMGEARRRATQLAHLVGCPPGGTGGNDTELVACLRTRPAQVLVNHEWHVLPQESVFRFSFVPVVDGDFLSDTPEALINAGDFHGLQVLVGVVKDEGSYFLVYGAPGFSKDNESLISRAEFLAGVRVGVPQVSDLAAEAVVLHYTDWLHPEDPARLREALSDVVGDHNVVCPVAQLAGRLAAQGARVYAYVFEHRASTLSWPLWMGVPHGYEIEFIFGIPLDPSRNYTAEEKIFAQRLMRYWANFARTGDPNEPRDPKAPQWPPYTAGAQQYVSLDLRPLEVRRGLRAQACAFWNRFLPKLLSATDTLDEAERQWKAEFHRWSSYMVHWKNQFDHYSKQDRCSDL
# Cytochrome P450 2C19 (Homo sapiens), sequence (P33261 whole entry, looked up): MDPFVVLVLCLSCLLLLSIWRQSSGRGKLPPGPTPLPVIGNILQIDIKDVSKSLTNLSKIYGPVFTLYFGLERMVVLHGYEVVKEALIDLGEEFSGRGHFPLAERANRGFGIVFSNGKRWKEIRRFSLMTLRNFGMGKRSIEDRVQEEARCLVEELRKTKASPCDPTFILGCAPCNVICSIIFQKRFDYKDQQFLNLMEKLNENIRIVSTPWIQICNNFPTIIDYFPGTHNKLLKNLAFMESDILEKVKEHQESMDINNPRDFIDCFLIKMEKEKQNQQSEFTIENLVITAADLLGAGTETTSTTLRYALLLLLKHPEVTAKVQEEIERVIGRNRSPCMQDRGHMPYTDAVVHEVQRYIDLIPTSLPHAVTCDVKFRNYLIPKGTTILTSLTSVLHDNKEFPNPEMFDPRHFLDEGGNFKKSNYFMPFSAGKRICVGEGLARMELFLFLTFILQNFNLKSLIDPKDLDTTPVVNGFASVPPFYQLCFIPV
# Cytochrome P450 2D6 (Homo sapiens), sequence (P10635 whole entry, looked up): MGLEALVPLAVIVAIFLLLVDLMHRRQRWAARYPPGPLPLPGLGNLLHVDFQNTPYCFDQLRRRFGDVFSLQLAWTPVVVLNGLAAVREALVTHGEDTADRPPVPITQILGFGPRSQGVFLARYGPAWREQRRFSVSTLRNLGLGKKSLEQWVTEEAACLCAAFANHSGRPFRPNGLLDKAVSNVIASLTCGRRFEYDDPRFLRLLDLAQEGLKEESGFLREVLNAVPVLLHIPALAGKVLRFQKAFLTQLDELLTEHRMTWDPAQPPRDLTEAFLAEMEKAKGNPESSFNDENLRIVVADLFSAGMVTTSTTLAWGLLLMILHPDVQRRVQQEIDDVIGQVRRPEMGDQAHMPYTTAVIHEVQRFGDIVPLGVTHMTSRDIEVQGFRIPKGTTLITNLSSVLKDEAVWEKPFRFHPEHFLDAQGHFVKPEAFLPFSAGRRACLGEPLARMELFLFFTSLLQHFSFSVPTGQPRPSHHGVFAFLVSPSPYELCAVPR
# Cytochrome P450 1A2 (Homo sapiens), sequence (P05177 whole entry, looked up): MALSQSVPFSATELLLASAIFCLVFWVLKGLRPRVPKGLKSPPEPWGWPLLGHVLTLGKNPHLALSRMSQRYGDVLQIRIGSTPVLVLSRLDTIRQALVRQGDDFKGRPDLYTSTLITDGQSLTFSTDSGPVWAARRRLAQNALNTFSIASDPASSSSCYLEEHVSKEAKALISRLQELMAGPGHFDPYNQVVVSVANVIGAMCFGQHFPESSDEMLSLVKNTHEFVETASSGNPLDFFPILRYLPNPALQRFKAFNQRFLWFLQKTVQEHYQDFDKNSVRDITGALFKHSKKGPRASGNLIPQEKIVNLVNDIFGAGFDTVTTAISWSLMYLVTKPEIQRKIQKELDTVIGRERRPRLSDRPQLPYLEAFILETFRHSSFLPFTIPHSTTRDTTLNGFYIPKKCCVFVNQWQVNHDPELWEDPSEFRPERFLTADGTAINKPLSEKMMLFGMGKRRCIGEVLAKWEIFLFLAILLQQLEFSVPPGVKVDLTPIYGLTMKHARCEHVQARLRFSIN
# Cytochrome P450 2C9 (Homo sapiens), sequence (P11712 whole entry, looked up): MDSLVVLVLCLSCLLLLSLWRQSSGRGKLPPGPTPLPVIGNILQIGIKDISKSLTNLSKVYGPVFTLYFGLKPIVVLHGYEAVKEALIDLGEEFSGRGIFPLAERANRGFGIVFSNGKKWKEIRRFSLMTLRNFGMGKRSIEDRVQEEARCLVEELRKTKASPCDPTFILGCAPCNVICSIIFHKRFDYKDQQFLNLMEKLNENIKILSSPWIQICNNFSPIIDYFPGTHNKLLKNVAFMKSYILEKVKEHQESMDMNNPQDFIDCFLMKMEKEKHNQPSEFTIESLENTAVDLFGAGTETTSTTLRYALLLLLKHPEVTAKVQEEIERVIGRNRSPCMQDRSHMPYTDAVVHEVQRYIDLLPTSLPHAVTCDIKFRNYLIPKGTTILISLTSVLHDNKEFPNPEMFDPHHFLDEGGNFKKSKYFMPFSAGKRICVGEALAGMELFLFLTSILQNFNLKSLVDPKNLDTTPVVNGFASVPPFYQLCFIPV
Structure (SMILES),Potency [1],Potency [2],Potency [3],Potency [4],Potency [5],Potency [6],Potency [7]
COC[C@H](C)N(C(=O)CCl)c1c(C)csc1C,inactive,inactive,inactive,inactive,,,
ClC1=C(Cl)C2(Cl)C3C(Cl)C(Cl)CC3C1(Cl)C2(Cl)Cl (configuration not stated),inactive,inactive,31.6 µM (active) and 20 µM (active),24.5 µM (active),708 nM (active) and 2 µM (active),,
FC(Cl)(Cl)Cl,inactive,inactive,inactive,inactive,inactive,,
BrCBr,inactive,,inactive,inactive,inactive,inactive,inactive
O=C1c2ccccc2C(=O)C1C(=O)C(c1ccccc1)c1ccc(Cl)cc1 (configuration not stated),inactive,,0.0252 µM (active),inactive,inactive,17.8 µM (active),20 µM (active)
Clc1ccc(C(Cl)(Cl)Cl)c(Cl)c1,inactive,,inactive,,,80.2 µM (active),
CC(C)CCCCCCCOP(=O)(Oc1ccccc1)Oc1ccccc1,inactive,,6.36 µM (active),,,6.36 µM (active),28.4 µM (active)
N#Cc1c(-c2ccc(Cl)cc2)[nH]c(C(F)(F)F)c1Br,inactive,,11.2 µM (active),,inactive,39.9 µM (active),0.317 µM (active)
CCS(=O)(=O)c1cccnc1S(=O)(=O)NC(=O)Nc1nc(OC)cc(OC)n1,inactive,,71 µM (active),inactive,,63.3 µM (active),
CCOC(=O)C1(c2ccccc2)CCN(CCC(C#N)(c2ccccc2)c2ccccc2)CC1,inactive,,3.09 µM (active),0.601 µM (active),inactive,9.77 µM (active),
SCc1ccco1,inactive,,35.6 µM (active),inactive,,39.9 µM (active),35.6 µM (active)
